Reference: publication PMC5540273 (PLoS ONE, 2017)

Columns and labels:
Settings in all cases: concentration: 1 μM, replicates: in singlicate; n = 1
MAPKAPK5 = tested on: MAPKAPK5
MARK1 = tested on: MARK1
MARK2 = tested on: MARK2
MARK3 = tested on: MARK3
MARK4 = tested on: MARK4
MAST1 = tested on: MAST1
MEK1 = tested on: T1, MEK1
T1 construct: gene MAP2K1

MEK2 = tested on: T2, MEK2
T2 construct: gene MAP2K2

MEK3 = tested on: T3, MEK3
T3 construct: gene MAP2K3

MEK4 = tested on: T4, MEK4
T4 construct: gene MAP2K4

MEK5 = tested on: T5, MEK5
T5 construct: gene MAP2K5

MEK6 = tested on: T6, MEK6
T6 construct: gene MAP2K6

MELK = tested on: MELK
MERTK = tested on: MERTK
MET = tested on: MET
MINK = tested on: T7, MINK
T7 construct: gene MINK1

MKK7 = tested on: MKK7
MKNK1 = tested on: MKNK1
MKNK2 = tested on: MKNK2
MLCK = tested on: T8, MLCK
T8 construct: gene MYLK3
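Further: KINOMEscan kinase panel screen.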

| SMILES | %Inh (MAPKAPK5) | %Inh (MARK1) | %Inh (MARK2) | %Inh (MARK3) | %Inh (MARK4) | %Inh (MAST1) | %Inh (MEK1) | %Inh (MEK2) | %Inh (MEK3) | %Inh (MEK4) | %Inh (MEK5) | %Inh (MEK6) | %Inh (MELK) | %Inh (MERTK) | %Inh (MET) | %Inh (MINK) | %Inh (MKK7) | %Inh (MKNK1) | %Inh (MKNK2) | %Inh (MLCK) |
| --- | --- | --- | --- | --- | --- | --- | --- | --- | --- | --- | --- | --- | --- | --- | --- | --- | --- | --- | --- | --- |
| CN(c1ccc(NC(=O)N2CCN(CCCN3CCOCC3)CC2)cc1)c1ccnc(Nc2ccc(CS(C)(=O)=O)cc2)n1.Cl [GW830899] | 0% | 0% | 1% | 1% | 30% | 0% | 0% | 23% | 0% | 0% | 80% | 0% | 0% | 0% | 67% | 0% | 0% | 33% | 0% | 0% |
| Cc1ccc(-c2ccc3occ(-c4ccc(S(C)=O)cc4)c3c2)nn1 (stereo not shown) | 0% | 0% | 14% | 16% | 4% | 0% | 0% | 4% | 0% | 0% | 0% | 0% | 0% | 0% | 0% | 0% | 0% | 0% | 0% | 5% |
| O=C(Nc1c(F)cccc1F)c1cc(C(=O)c2ccccc2F)c[nH]1 [GSK1326180] | 0% | 0% | 0% | 3% | 9% | 0% | 0% | 0% | 0% | 10% | 20% | 0% | 0% | 18% | 0% | 47% | 0% | 10% | 0% | 2% |
| Cc1ccccc1CC(=O)N1CCc2cc(-c3cn(C)c4ncnc(N)c34)ccc21 [GSK2603346] | 0% | 0% | 0% | 0% | 0% | 0% | 0% | 0% | 1% | 27% | 99.9% | 73% | 7% | 46% | 70% | 0% | 0% | 7% | 55% | 6% |
| c1ccc(Oc2ccc(Nc3ccnc4cc(-c5ccc(CN6CCCCC6)o5)ccc34)cc2)nc1 [GW567143] | 0% | 0% | 0% | 0% | 5% | 0% | 95.3% | 97.1% | 0% | 0% | 100% | 0% | 0% | 50% | 11% | 25% | 0% | 7% | 37% | 0% |
| CC(C)c1nc(-c2cccc(NS(=O)(=O)c3c(F)cccc3F)c2)c(-c2ccnc(Nc3ccc(N4CCOCC4)nc3)n2)s1.Cl [GSK1723980] | 0% | 0% | 0% | 0% | 40% | 0% | 5% | 35% | 15% | 98.6% | 99.9% | 37% | 47% | 50% | 42% | 17% | 0% | 10% | 98.8% | 0% |
| COc1cccc(-c2nc(-c3ccccc3)[nH]c2-c2ccncc2)c1 [SB-610250] | 0% | 0% | 0% | 0% | 0% | 22% | 0% | 0% | 0% | 0% | 26% | 100% | 14% | 9% | 0% | 10% | 0% | 22% | 5% | 0% |
| CN(C)CCNS(=O)(=O)c1ccc(-c2ccnc3[nH]ccc23)cc1 [GSK977620] | 0% | 8% | 31% | 13% | 2% | 0% | 0% | 0% | 10% | 19% | 71% | 100% | 92.6% | 72% | 0% | 4% | 6% | 0% | 77% | 18% |
| CC(C)NCC(Cc1ccccc1)NC(=O)c1cc(Br)c(-c2ccnc3[nH]ccc23)s1.Cl.Cl (stereo not shown) [GSK1383281] | 0% | 11% | 31% | 60% | 0% | 0% | 0% | 0% | 87% | 39% | 3% | 79% | 97.5% | 39% | 17% | 37% | 0% | 0% | 90.5% | 13% |
| Cc1cccc(Nc2nc(NCCN)ncc2C(N)=O)c1 [GSK1292139] | 44% | 0% | 39% | 7% | 0% | 0% | 0% | 9% | 94.9% | 55% | 99.2% | 19% | 1% | 3% | 29% | 87% | 0% | 13% | 15% | 14% |
| NCCC(NC(=O)c1cc(Br)c(-c2ccnc3[nH]ccc23)s1)c1ccccc1.O=C(O)C(F)(F)F.O=C(O)C(F)(F)F (stereo not shown) [GSK1307810] | 0% | 7% | 26% | 0% | 11% | 15% | 0% | 0% | 93.7% | 52% | 18% | 8% | 74% | 25% | 24% | 55% | 18% | 32% | 93.9% | 85% |
| CC(C)(C)c1ccc(C(=O)Nc2cn3cc(-n4ccnc4)ccc3n2)cc1 | 0% | 0% | 3% | 0% | 0% | 38% | 5% | 6% | 0% | 38% | 99% | 0% | 0% | 0% | 0% | 18% | 0% | 8% | 0% | 19% |
| CSc1ccc(NC2=C(c3ccc(Cl)cc3)C(=O)NC2=O)cc1 [SB-317658] | 0% | 3% | 0% | 28% | 21% | 23% | 3% | 6% | 0% | 0% | 22% | 3% | 0% | 0% | 0% | 0% | 0% | 14% | 0% | 29% |
| COc1cc(Nc2nccc(N3CCC(NS(=O)(=O)c4ccc(NC(C)=O)cc4)CC3)n2)cc(OC)c1OC [GSK1379825] | 0% | 14% | 1% | 0% | 15% | 13% | 0% | 0% | 6% | 14% | 88% | 24% | 19% | 38% | 0% | 0% | 15% | 0% | 83% | 0% |
| Cc1cccc(Nc2nc(N[C@H]3CCCC[C@H]3N)ncc2C(N)=O)c1.Cl [GSK986310] | 0% | 5% | 37% | 0% | 13% | 0% | 8% | 19% | 88% | 69% | 98.4% | 5% | 0% | 64% | 0% | 73% | 0% | 0% | 17% | 13% |
| Cc1ccc(NC(=O)c2ccnc(N3CCCCC3)c2)cc1-c1ccc(C(=O)NCC2CC2)cc1 [GW775610] | 5% | 0% | 14% | 0% | 2% | 37% | 4% | 0% | 45% | 0% | 1% | 6% | 0% | 3% | 0% | 5% | 0% | 0% | 33% | 0% |
| Cc1ccc(O)cc1Nc1ccnc2cc(-c3ccc(CN4CCCCC4)o3)ccc12 [GW557777] | 0% | 8% | 8% | 0% | 0% | 0% | 17% | 30% | 2% | 0% | 97.9% | 15% | 0% | 13% | 0% | 38% | 0% | 0% | 0% | 0% |
